Test results from PubChem BioAssay (NCATS).
Results filed as inconclusive are left out. Activity calls are given as the source filed them. Calls come from the whole dose curve; as a rule, active = well fitted curve in the direction sought with a large enough effect; inconclusive = small, poorly fitted or top-dose-only effect, or another doubt; inactive = no such curve, though single readings can be large; an effect the other way counts as inactive or inconclusive.

Assays:
CRL-7250 = normal cell line; assay: Cytotoxic Profiling of Annotated Libraries Using Quantitative High-Throughput Screening (AID 1296008); settings: Five cell lines viability, CellTiter-Glo ATP luminescence, 48-72 h; max response: active compounds read low; note: nearly all actives have a fitted effect of over 60% in size; for max response: % is set by controls: 0 for no effect and ±100 for the full control effect
Outline: (§1)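 Compounds were pin-transferred onto cells and incubated 48 or 72 hr at 37 degree Celsius, 95% humidity. CellTiter-Glo was added, plates sat 10 min at room temperature, then ATP-coupled luminescence was imaged as the viability read-out.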

HEK293 = assay: as above; settings: Five cell lines viability, CellTiter-Glo ATP luminescence, 48-72 h; max response: active compounds read low
Outline: as §1

HaCat = assay: as above; settings: Five cell lines viability, CellTiter-Glo ATP luminescence, 48-72 h; max response: active compounds read low
Outline: as §1

KB-3-1 = assay: as above; settings: Five cell lines viability, CellTiter-Glo ATP luminescence, 48-72 h; max response: active compounds read low
Outline: as §1

NIH3T3 [1] = assay: as above; settings: Five cell lines viability, CellTiter-Glo ATP luminescence, 48-72 h; max response: active compounds read low
Outline: as §1

NIH3T3 [2] = assay: qHTS assay to identify novel small-molecules to repurpose for Merkel cell carcinoma treatment (AID 1296009); settings: MCC and control cell lines, CellTiter-Glo viability, 72 h; at 44.8 µM (top of the series) unless noted; note: nearly all actives have a fitted effect of over 60% in size
Outline: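 Viability readout: ATP luminescence (CellTiter-Glo) after 72 hr drug exposure at 37 degree celsius. Dose-response format was 8 points for NPC and 11 points for MIPE; data normalized to in-plate controls.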

C33A = assay: Primary qHTS to identify gynecologic anti-cancer compounds using libraries of approved drugs and bioactive compounds (AID 1345084); settings: Gynecologic cancer cell panel viability, ATPlite luminescence, 48 h; series mostly up to 57.5 µM; note: % is set by controls: 0 for no effect and ±100 for the full control effect; nearly all actives have a fitted effect of over 55% in size
Outline: (§2)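 48 h compound exposure at 37 C, 5% CO2; five-point qHTS. ATPlite luminescence readout of cell ATP.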

CAOV3 = assay: as above; settings: Gynecologic cancer cell panel viability, ATPlite luminescence, 48 h; series mostly up to 57.5 µM
Outline: as §2

CASKI = assay: as above; settings: Gynecologic cancer cell panel viability, ATPlite luminescence, 48 h; series mostly up to 57.5 µM
Outline: as §2

Es-2 = assay: as above; settings: Gynecologic cancer cell panel viability, ATPlite luminescence, 48 h; series mostly up to 57.5 µM
Outline: as §2

HeLa = assay: as above; settings: Gynecologic cancer cell panel viability, ATPlite luminescence, 48 h; series mostly up to 57.5 µM
Outline: as §2

Hek293T = assay: as above; settings: Gynecologic cancer cell panel viability, ATPlite luminescence, 48 h, control line for the selectivity index; series mostly up to 57.5 µM
Outline: as §2

JEG-3 = assay: as above; settings: Gynecologic cancer cell panel viability, ATPlite luminescence, 48 h; series mostly up to 57.5 µM
Outline: as §2

OV90 = assay: as above; settings: Gynecologic cancer cell panel viability, ATPlite luminescence, 48 h; series mostly up to 57.5 µM
Outline: as §2

PA-1 = assay: as above; settings: Gynecologic cancer cell panel viability, ATPlite luminescence, 48 h; series mostly up to 57.5 µM
Outline: as §2

COC(=O)[C@]1(C)CCC[C@@]2(C)[C@@H]3CC[C@@H]4C[C@@]3(CC[C@@H]21)C[C@H]4C(=O)O
inactive: max response (CRL-7250) -6.63% | max response (HEK293) 0.134% | max response (HaCat) 0.436% | max response (KB-3-1) 9.78% | outcome (NIH3T3 [1]) | outcome (NIH3T3 [2]) | Potency (C33A) | Potency (CAOV3) | outcome (CASKI) | Potency (Es-2) | Potency (HeLa) | Potency (Hek293T) | Potency (JEG-3) | Potency (OV90) | Potency (PA-1)

CC(C/C=C/C(C)(C)O)C1CCC(C)(O)C(O)C1 (stereo not given)
inactive: outcome (CRL-7250) | max response (HEK293) 2.47% | max response (HaCat) 0.0762% | outcome (KB-3-1) | outcome (NIH3T3 [1]) | outcome (NIH3T3 [2]) | Potency (C33A) | Potency (CAOV3) | outcome (CASKI) | Potency (Es-2) | Potency (HeLa) | Potency (Hek293T) | Potency (JEG-3) | Potency (OV90) | Potency (PA-1)

COc1cc([C@@H](O[C@@H]2O[C@H](CO)[C@@H](O)[C@H](O)[C@H]2O)[C@@H]2CO[C@H](c3ccc(O)c(OC)c3)[C@H]2CO)ccc1O
inactive: outcome (CRL-7250) | max response (HEK293) 2.55% | max response (HaCat) 0.823% | max response (KB-3-1) -3.03% | outcome (NIH3T3 [1]) | outcome (NIH3T3 [2]) inactive [at 17.4 µM] | Potency (C33A) | Potency (CAOV3) | outcome (CASKI) | Potency (Es-2) | Potency (HeLa) | Potency (Hek293T) | Potency (JEG-3) | Potency (OV90) | Potency (PA-1)

CC1(C)CCCC2(C)c3c4c(c(=O)oc(=O)c3=CCC12)=CCC1C(C)(C)CCCC41C (stereo not given)
inactive: max response (CRL-7250) -2.61% | max response (HEK293) 2.74% | max response (HaCat) 0.0105% | outcome (KB-3-1) | outcome (NIH3T3 [1]) | outcome (NIH3T3 [2]) inactive [at 17.4 µM] | Potency (C33A) | Potency (CAOV3) | outcome (CASKI) | Potency (Es-2) | Potency (HeLa) | Potency (Hek293T) | Potency (JEG-3) | Potency (OV90) | Potency (PA-1)

CCC(C)/C=C(C)/C=C/C1=CC2=CC(=O)C(C)(O)C(OC(C)=O)C2CO1 (stereo not given)
inactive: outcome (CRL-7250) | max response (HEK293) -22.7% | max response (HaCat) 4.74% | max response (KB-3-1) -4.84% | outcome (NIH3T3 [1]) | outcome (NIH3T3 [2]) | Potency (C33A) | Potency (CAOV3) | outcome (CASKI) | Potency (Es-2) | Potency (HeLa) | Potency (Hek293T) | Potency (JEG-3) | Potency (OV90) | Potency (PA-1)

CC(=O)O[C@@H]1[C@H](OC(C)=O)C[C@@]2(C)C(CC[C@@H](C)[C@]23Cc2c(O)cc4c(c2O3)CN([C@@H](CCC(=O)O)C(=O)O)C4=O)C1(C)C (stereo not given in full)
inactive: max response (CRL-7250) -2.81% | max response (HEK293) -1.84% | max response (HaCat) -30.9% | max response (KB-3-1) 5.86% | outcome (NIH3T3 [1]) | outcome (NIH3T3 [2]) inactive [at 17.4 µM] | Potency (C33A) | Potency (CAOV3) | outcome (CASKI) | Potency (Es-2) | Potency (HeLa) | Potency (Hek293T) | Potency (JEG-3) | Potency (OV90) | Potency (PA-1)

CC1OC(OC2C(OC3C(O[C@H]4CC[C@@]5(C)C(CC[C@]6(C)C5CC=C5C7CC(C)(C)CC(O)[C@]7(C)CC[C@]56C)C4(C)C)OC(C(=O)O)C(O)C3O)OCC(O)C2O)C(O)C(O)C1O (stereo not given in full)
inactive: outcome (CRL-7250) | max response (HEK293) 4.82% | max response (HaCat) -11.3% | max response (KB-3-1) 9.21% | outcome (NIH3T3 [1]) | outcome (NIH3T3 [2]) inactive [at 9.27 µM] | activity change, negative = cytotoxicity (C33A) 14% [at 11.6 µM] | activity change, negative = cytotoxicity (CAOV3) 4.78% [at 11.6 µM] | activity change, negative = cytotoxicity (CASKI) -6.68% [at 11.6 µM] | activity change, negative = cytotoxicity (Es-2) 1.85% [at 11.6 µM] | activity change, negative = cytotoxicity (HeLa) 7.99% [at 11.6 µM] | activity change, negative = cytotoxicity (Hek293T) -2.65% [at 11.6 µM] | activity change, negative = cytotoxicity (JEG-3) 6.46% [at 11.6 µM] | activity change, negative = cytotoxicity (OV90) 9.07% [at 11.6 µM] | activity change, negative = cytotoxicity (PA-1) 30% [at 11.6 µM]

COc1c2c(c(C)c3c1C(=O)OC3)OC1(C)CC(O)C34OC(OC)(CCC3(C)C1C2)OC4(C)CO (stereo not given)
inactive: outcome (CRL-7250) | max response (HEK293) -8.39% | max response (HaCat) 2.59% | outcome (KB-3-1) | outcome (NIH3T3 [1]) | outcome (NIH3T3 [2]) inactive [at 17.4 µM] | Potency (C33A) | Potency (CAOV3) | outcome (CASKI) | Potency (Es-2) | Potency (HeLa) | Potency (Hek293T) | Potency (JEG-3) | Potency (OV90) | Potency (PA-1)

COc1ccc(CCC(=O)O)c(O[C@@H]2O[C@H](CO)[C@@H](O)[C@H](O)[C@H]2O)c1
inactive: outcome (CRL-7250) | max response (HEK293) -2.75% | max response (HaCat) 3.93% | max response (KB-3-1) -5.8% | outcome (NIH3T3 [1]) | outcome (NIH3T3 [2]) | Potency (C33A) | Potency (CAOV3) | outcome (CASKI) | Potency (Es-2) | Potency (HeLa) | Potency (Hek293T) | Potency (JEG-3) | Potency (OV90) | Potency (PA-1)

CCC/C=C1\OC(=O)C2=C1CCC(O)C2O (stereo not given)
inactive: outcome (CRL-7250) | max response (HEK293) 1.42% | max response (HaCat) 3.9% | max response (KB-3-1) 0.969% | outcome (NIH3T3 [1]) | outcome (NIH3T3 [2]) | Potency (C33A) | Potency (CAOV3) | outcome (CASKI) | Potency (Es-2) | Potency (HeLa) | Potency (Hek293T) | Potency (JEG-3) | Potency (OV90) | Potency (PA-1)
